# In all, about 16,000 compounds went through this assay and about 5,100 (32%) were called active. About 25% were inconclusive and are not listed. The list shows a part of the results. Values without a mark were called inactive. Calls come from the whole dose curve; as a rule, active = well fitted curve in the direction sought with a large enough effect; inconclusive = small, poorly fitted or top-dose-only effect, or effect the other way; inactive = no such curve, though single readings can be large or run the other way.
# Molecular target: Cytochrome P450 3A4 (Homo sapiens) (UniProt P08684)
# Experiment: Cytochrome panel assay with activity outcomes
# Conditions: recombinant CYP, pro-luciferin dealkylation, luminescence, p450-cyp3a4; series mostly up to 57.1 µM; activity, negative = inhibition: at the top concentration
# % is set by controls: 0 for no effect and ±100 for the full control effect.
# Cytochrome P450 3A4 (Homo sapiens), sequence (P08684 whole entry, looked up): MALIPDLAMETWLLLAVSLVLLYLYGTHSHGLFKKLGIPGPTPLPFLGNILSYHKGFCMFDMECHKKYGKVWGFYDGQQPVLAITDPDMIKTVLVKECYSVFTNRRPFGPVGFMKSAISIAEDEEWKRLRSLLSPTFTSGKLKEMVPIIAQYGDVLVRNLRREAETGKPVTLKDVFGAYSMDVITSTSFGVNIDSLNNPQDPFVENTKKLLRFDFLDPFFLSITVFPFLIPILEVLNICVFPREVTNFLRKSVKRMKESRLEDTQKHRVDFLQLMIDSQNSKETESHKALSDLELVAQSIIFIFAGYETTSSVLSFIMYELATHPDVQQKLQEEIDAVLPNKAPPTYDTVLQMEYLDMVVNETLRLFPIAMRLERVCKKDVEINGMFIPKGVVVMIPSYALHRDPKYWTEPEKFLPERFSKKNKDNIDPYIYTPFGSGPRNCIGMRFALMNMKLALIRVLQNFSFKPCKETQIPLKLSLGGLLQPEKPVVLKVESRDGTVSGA
Structure (SMILES),"activity, negative = inhibition",AC50
CC(=O)OC[C@@H]1O[C@@H](O/N=C2/C[C@@H](O)[C@@H](O)[C@@H]3[C@@H]4C(=O)N(c5cccc(Oc6ccccc6)c5)C(=O)[C@H]4CC[C@@H]23)[C@H](OC(C)=O)[C@H](OC(C)=O)[C@@H]1OC(C)=O,-35.5% [at 11.4 µM],–
O[C@]1(c2ccccc2)c2ccccc2NC2=NCCN21,3.31% [at 11.4 µM],–
COC(=O)[C@@]1(Cc2ccc(F)cc2)[C@@H]2[C@@H](CC(=O)[C@H]2CC(=O)C(=O)N(C)C)CN1C(=O)c1ccccc1,–,6.31 µM (active)
CC(C)N(C(=O)CSc1nc2ccccc2n1-c1ccccc1)C(C)C,–,7.94 µM (active)
COc1ccc(O[C@H]2C=C[C@@H](c3ccccc3)O[C@H]2COC(=O)CC/C(C)=N\O[C@@H](C)c2cc(-c3c(C)cc(C)cc3C)no2)cc1,–,3.16 µM (active)
CS(=O)(=O)Nc1cccc(-c2nc(NCc3cccnc3)c3ccccc3n2)c1,–,2 µM (active)
CCOC(=O)CSc1cc(C(F)(F)F)nc(-c2ccccn2)n1,25.3%,–
CC(C)N1CCN(c2ccc(OC[C@@H]3CO[C@@](Cn4cncn4)(c4ccc(Cl)cc4Cl)O3)cc2)CC1,–,1.58 µM (active)
O=C(c1ccco1)N1CCC2(CCN(Cc3ccncc3)CC2)CC1,–,12.6 µM (active)
O=C(NCCN1CCCCC1)c1ccc(I)cc1,-0.633%,–
CCc1cc2c(nc1CC)CCN(CC/C(C)=N/O[C@@H](C)c1cn([C@@H]3COC[C@@H]3O)nn1)C2,-5.44% [at 11.4 µM],–
O=C(O)CCCC[C@H]1CCSS1,19.8%,–
CC1(C)C(=O)C(c2ccccc2)=C2CN3C(=O)N(CCc4ccccc4)C(=O)C3(Cc3ccc(C(F)(F)F)cc3)C=C21 (stereo not drawn),–,2 µM (active)
Cc1nn(S(=O)(=O)c2cccs2)c(C)c1Sc1ccc([N+](=O)[O-])cc1,–,2.82 µM (active)
CCOc1ccc(-n2c(=O)[nH]cc(C(=O)N3CCCc4ccccc43)c2=O)cc1,-29.5%,–
O=C(CNc1cccc(Cl)c1)c1ccc(Cl)cc1,-14.6%,–
O=C(O)/C=C\c1c2ccc(=O)c(O)c-2oc2c(O)c(O)ccc12,-22.7% [at 11.4 µM],–
CC(C)N(CC(=O)O)CC(=O)O,-7.3% [at 11.4 µM],–
O=C(NCc1ccccc1)c1onc(CSc2ccc(F)cc2)c1C(=O)NCCCN1CCOCC1,–,2.51 µM (active)
C[C@@H](C(=O)O)c1ccc(C(=O)c2cccs2)cc1,-4.04% [at 25.6 µM],–
CCn1c(C)nc2cc(S(=O)(=O)C(F)F)ccc21,9.09% [at 11.4 µM],–
CCOC(=O)C1=C(C)NC2=C(C(=O)C(C(=O)OCC)C(c3ccc(OC)cc3)C2)C1c1ccccn1 (stereo not drawn),-13.7% [at 2.29 µM],–
CC(=O)N1CCN(C(=O)CC2OC(=O)c3ccccc32)CC1 (stereo not drawn),–,12.6 µM (active)
CO[C@H]1COC(=O)CCC[C@H](C)[C@@H](OC)COC(=O)C/C=C\[C@@H]1C,-19.5% [at 11.4 µM],–
Cn1ncc2c(NCCc3ccccc3)nc(Cl)nc21,–,2 µM (active)

Structure (SMILES),"activity, negative = inhibition",AC50
Fc1ccc(-c2cnc(-c3cccs3)o2)cc1,0.322%,–
COc1cc(/C=C(\C#N)C(=O)NCC2CCCO2)c([N+](=O)[O-])cc1OC (stereo not drawn),12.9%,–
Cc1cc2cccc(C)c2nc1SCC(=O)N(C)c1nc(-c2ccccc2)cs1,-5.62%,–
Nc1ccc(S(=O)(=O)NCc2nccs2)cc1,-10.4% [at 11.4 µM],–
COc1ccc2nc(N)sc2c1,-20.7%,–
COc1ccc(NC(=O)C(c2ccc(OC)cc2)N(C)C(=O)CNC(C)=O)cc1 (stereo not drawn),-11.9%,–
O=C(O)CN1CCN(Cc2ccccc2)C1=O,11.6%,–
CCOc1cc(/C=C2/SC(=O)N(CC(=O)N3CCc4ccccc4C3)C2=O)ccc1OCC(=O)O,-11.9%,–
CCCc1cc2c(=O)c(-c3ccc4c(c3)OCCO4)coc2cc1OC(=O)c1ccco1,9.62% [at 2.29 µM],–
Cc1cc(C(=O)N[C@@H](c2ccccc2)[C@]2(C)C[C@H]2[C@@H](C)C(=O)Nc2ccc3ccccc3c2)n(C)n1,–,0.794 µM (active)
COc1cccc(CSc2nnc(C(F)(F)F)n2Cc2ccc(F)cc2)c1,–,28.2 µM (active)
N#C/C(=C/c1cccc(C(F)(F)F)c1)c1nc(CCN2C(=O)c3ccccc3C2=O)cs1,–,5.01 µM (active)
O=C(O)/C(=C/c1c(C(=O)O)[nH]c2cc(Cl)cc(Cl)c12)c1ccccc1,-1.29%,–
COc1ccc(C)cc1NC(=O)c1cc2cc3ccc(C)cc3nc2o1,-12.1%,–
COc1ccccc1CNc1ccnc(-c2c(C)noc2C)n1,–,5.01 µM (active)
CCC(=O)N[C@@H]1CCc2cccc(OC)c2C1,-19%,–
Cc1cccc(-c2nc(CN3CCCC(C(=O)NC4CCCCC4)C3)c(C)o2)c1 (stereo not drawn),–,3.16 µM (active)
COc1ccc2[nH]cc(CCNc3ccnc(-c4cccnc4)n3)c2c1,–,1.26 µM (active)
C=CC[C@@H]1C=C[C@H](O/N=C(\C)CCN2CCc3nc(-c4ccccc4)c(-c4ccccc4)cc3C2)[C@H](CO)O1,–,3.98 µM (active)
Cn1c(=O)oc2cc(S(=O)(=O)NCCC(=O)N3CC=C(c4ccccc4)CC3)ccc21,–,12.6 µM (active)
CCc1nc(SCC(=O)NNC(=O)C2CCCCC2)c2ccccc2n1,12.1%,–
Nc1c(S(=O)(=O)c2ccccc2)c2nc3ccccc3nc2n1Cc1ccco1,–,3.98 µM (active)
COc1ccccc1NC(=O)C1=C(C)Nc2nc(-c3ccc(N(C)C)cc3)nn2C1c1ccncc1 (stereo not drawn),–,1.26 µM (active)
CC(C)(C)c1cc(C(=O)O)c(CN2CCCCC2)o1,-12.5%,–
CCCCc1ccc(-c2csc(/C(C#N)=C/c3ccc(C)o3)n2)cc1,–,12.6 µM (active)

Structure (SMILES),"activity, negative = inhibition",AC50
CC1CCN(CC[C@H]2CCCN2S(=O)(=O)c2cccc(O)c2)CC1,-17.8%,–
CN1CCN(c2ncc3nc(-c4ccccc4)c(=O)n(CCc4ccccc4)c3n2)CC1,-5.29%,–
CCC1(O)c2ccccc2-c2ncccc21 (stereo not drawn),-21%,–
c1ccc(-c2ccc(C3=Nn4c(Cn5nnc6ccccc65)nnc4SC3)cc2)cc1,-11.6% [at 2.29 µM],–
Nc1ccc(C(=O)NCC(=O)O)cc1,-3.58% [at 25.6 µM],–
CC(C)CO/N=C1/C[C@@H](O)[C@@H](O)[C@@H]2[C@@H]3C(=O)N([C@@H](C)c4ccccc4)C(=O)[C@H]3CC[C@@H]12,-29.6% [at 11.4 µM],–
COc1cc(CNCCN2CCOCC2)ccc1OCc1ccccc1Cl,–,15.8 µM (active)
CCN(CC)C(=O)CSc1nc2ccc(NC(=O)CSc3nnc(COc4ccccc4C)n3C)cc2s1,-17.9% [at 2.29 µM],–
O=C(c1cnccn1)N1CCC2(CC1)CN(Cc1cc(C(F)(F)F)cc(C(F)(F)F)c1)C2,-23.4%,–
CCN1C(=O)C(O)(C2COC(C)(C)CC2=O)c2ccccc21 (stereo not drawn),-1.6%,–
COc1ccccc1-c1ccc2ncnc(NCc3ccccc3)c2c1,–,12.6 µM (active)
Cc1cc(-c2ccc(/C=N/n3cnnc3)o2)c([N+](=O)[O-])cc1C,16.7%,–
O=c1ccnc(SCc2ccc(Cl)cc2)[nH]1,-11.7% [at 11.4 µM],–
Cc1cc(C)c(NC(=O)C[C@H](CC(=O)O)c2cccc3ccccc23)c(C(=O)N2CCC3(CCCC3)CC2)c1,–,15.8 µM (active)
COc1ccc(-c2cc(C3CCN(c4ccc(C(C)=O)cc4[N+](=O)[O-])CC3)[nH]n2)cc1,–,4.47 µM (active)
CC(C)CN=C(N)N=C(N)N,-1.21% [at 11.4 µM],–
COc1ccc2c(c1)CCCC21NC(=O)N(CC(N)=O)C1=O (stereo not drawn),-13.8%,–
COC(=O)[C@@]1(Cc2ccc(OC)cc2)[C@@H]2[C@@H](CC(=O)[C@H]2CC(=O)C(=O)N2CCCC2)CN1C(=O)c1ccccc1,–,0.794 µM (active)
Cn1c(=O)c2[nH]c(SCc3ccccn3)nc2n(C)c1=S,–,3.98 µM (active)
CN[C@@H]1[C@H](O[C@H]2[C@@H](O[C@@H]3[C@@H](O)[C@@H](O)[C@@H](N=C(N)N)[C@@H](O)[C@@H]3N=C(N)N)O[C@@H](C)[C@]2(O)CO)O[C@H](CO)[C@@H](O)[C@@H]1O,–,inactive
Cn1nc(C(F)(F)F)c(/C=N/OCc2c(Cl)cccc2Cl)c1Cl,-24.6%,–
COc1ccc2c(c1[N+](=O)[O-])CCC/C2=N/OC(=O)c1cccc2ccccc12,0.913% [at 2.29 µM],–
CCOC(=O)N/N=C/c1ccccc1F,-18.1%,–
Nc1ccccc1N=Nc1c(S(=O)(=O)O)cc2cc(S(=O)(=O)O)cc(O)c2c1O,-15.9% [at 11.4 µM],–
Cc1nn(C)cc1C(C(=O)NC1CCCCC1)N(C(=O)Cc1cccs1)c1ccc(C(C)C)cc1 (stereo not drawn),–,2.51 µM (active)

Structure (SMILES),"activity, negative = inhibition",AC50
NC(Cc1ccccc1)=NCC(=O)O,-0.223% [at 11.4 µM],–
CCCn1c(-c2cccs2)nc2nc3ccccc3nc21,–,10 µM (active)
Cc1ccc2c(c1)N(CC(=O)NC1CCCc3ccccc31)C(=O)CO2 (stereo not drawn),–,7.08 µM (active)
O=C(N/N=C/C1CCCCC1)c1ccccn1,-7.05% [at 11.4 µM],–
C[C@@H]1O[C@@H](O)[C@@H](O)[C@H](O)[C@H]1O,-3.34% [at 11.4 µM],–
CN(C)S(=O)(=O)Oc1ccsc1C(=O)Nc1cccc(Cl)c1,–,10 µM (active)
CCCCC(=O)Nc1ccc(C(=O)NNC(=O)CCc2ccccc2)cc1,-12.2%,–
COc1ccc(Oc2ncc3nc(CCc4ccccc4)c(=O)n(CCC#N)c3n2)cc1,–,1.58 µM (active)
CC1(C)CC(=O)C(CCCN2C(=O)c3ccccc3C2=O)C(=O)C1,-15.9%,–
CCOC(=O)C1=C2SCC(=O)N2C(N)=C(C#N)C1,-0.332%,–
OC[C@@H]1NC[C@@H](O)[C@@H](O)[C@H]1O,–,inactive
COc1ccccc1-n1c(SCC(=O)Nc2ccccc2F)nc2[nH]ncc2c1=O,–,14.1 µM (active)
Nc1nc(N)nc(CC(=O)O)n1,-10.1% [at 11.4 µM],–
Cc1ccsc1-c1nc(-c2ccccc2)c(-c2ccccc2)[nH]1,–,14.1 µM (active)
COc1ccc(OC)c(C2CC(=O)C3=C(C2)NC(=O)CC3c2ccc(O)c(OC)c2)c1 (stereo not drawn),–,8.91 µM (active)
CCOc1cc2[nH]c(=S)n(CCCC(=O)NCc3ccco3)c(=O)c2cc1OCC,–,3.98 µM (active)
Cc1sc(NC(=O)c2ccccc2)c(C(=O)NCCN(C)C)c1C,-2.43%,–
COCC(=O)N(C)c1nnc(-c2ccc([N+](=O)[O-])cc2)s1,-5.26% [at 2.29 µM],–
COc1ccc(-n2c(CNc3ccc(C)cc3)nnc2SCC(=O)Nc2nc(-c3ccccc3)cs2)cc1,–,3.16 µM (active)
O=C1c2ccccc2-c2ccc(N(Cc3ccc(Br)cc3)Cc3ccc(Br)cc3)cc21,3.02% [at 11.4 µM],–
O=C(Nc1ccc(F)cc1)c1ccc(-n2ccnc2)nc1,–,0.126 µM (active)
CC1(C)CO[C@H](CC(=O)O)CN1,-11.5%,–
CC(C)(C)c1ccccc1OCCN1CCCC1,-16.4%,–
